Only some compounds are listed: those with a hit (about 2.4% of all), similar ones and a draw of the others.
M1 ag: human M1 muscarinic receptor agonism. AID 588814. actives 0.33% (n = 360,000). activation, % at 3 µM. CHO-K1 hM1, Fluo-8 calcium fluorescence, agonist mode; 0% DMSO, 100% acetylcholine EC100. P11229;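 active = activation above the run's mean compound activation plus 3 SD, cut at about 16% in these data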;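 also: peak over basal fluorescence ratio within a 140 s kinetic read after compound addition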
Target sequence (P11229 whole entry, looked up): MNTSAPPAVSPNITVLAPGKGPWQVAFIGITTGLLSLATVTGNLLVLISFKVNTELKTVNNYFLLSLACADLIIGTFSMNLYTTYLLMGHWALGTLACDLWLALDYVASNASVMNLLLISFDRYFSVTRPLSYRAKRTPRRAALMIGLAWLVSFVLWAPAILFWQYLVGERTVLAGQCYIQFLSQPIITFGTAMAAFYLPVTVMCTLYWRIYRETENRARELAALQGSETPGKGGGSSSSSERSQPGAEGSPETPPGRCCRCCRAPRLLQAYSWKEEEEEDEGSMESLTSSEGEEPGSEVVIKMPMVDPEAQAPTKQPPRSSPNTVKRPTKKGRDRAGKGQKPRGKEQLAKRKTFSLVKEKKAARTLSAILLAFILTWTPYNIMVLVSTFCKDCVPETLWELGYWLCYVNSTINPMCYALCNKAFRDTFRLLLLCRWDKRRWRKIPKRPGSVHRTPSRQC
M1 PAM: potentiates human M1 receptor response to acetylcholine; CHO-K1 hM1, Fluo-8 calcium fluorescence, ACh EC20; 0% = ACh EC20, 100% = maximal ACh; activation, % at 3 µM; actives 0.088% (n = 360,000); in the data active = activation above about 19%, passing the limit was not always enough
M1 ag parental: nonselective activator or artifact in parental CHO-K1 cells; Fluo-8 calcium fluorescence; scaled to maximal ATP response, vehicle zero; activation, % at 3 µM; actives 0.48% (n = 360,000); AID 602248; in the data active = activation above about 15%;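 also: untransfected CHO-K1 host cells lacking M1 receptor as counterscreen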
CHO-K1 Ca antag: nonselective inhibitor or artifact in parental CHO-K1 cells; ATP-induced calcium, Fluo-8 fluorescence; inhibition, % at 3 µM; actives 0.6% (n = 360,000); AID 602250;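 active = inhibition above a per-plate cutoff, the plate's mean sample inhibition plus 3 SD, cut at about 24% in these data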;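 also: 0% = DMSO plus EC80 ATP and 100% = DMSO alone without ATP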
CHO-K1 Ca PAM: nonselective activator or artifact in parental CHO-K1 calcium assay; ATP EC20, Fluo-8 calcium fluorescence; 0% at ATP EC20, 100% at ATP max; activation, % at 3 µM; actives 0.02% (n = 360,000); AID 602247;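 active = activation above the run cutoff, the mean activation of all test compounds plus 3 SD, cut at about 40% in these data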;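 also: peak over basal fluorescence ratio in a 140 s read after ATP addition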
CHRM1 antagonist: antagonists of human M1 muscarinic receptor | CHO-K1 hM1, Fluo-8 calcium fluorescence, ACh EC80 antagonist | inhibition, % at 3 µM | actives 1.3% (n = 360,000) | AID 588852;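 active = percent inhibition above its own plate's cutoff, namely the mean of that plate's compound wells plus 3 SD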;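 also: peak over basal fluorescence ratio during 140 s after agonist addition; 0% = ACh EC80 plus DMSO and 100% = DMSO alone without agonist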
An asterisk follows results filed as active; . = no result given.

SMILES	M1 ag	M1 PAM	M1 ag parental	CHO-K1 Ca antag	CHO-K1 Ca PAM	CHRM1 antagonist
COc1ccccc1C(CNC(=O)C(C)(C)Oc1ccc(Cl)cc1)N1CCCC1 (stereo not drawn)	-8	-27	1	12	-2	89*
CC(C)Cc1nnc(NC(=O)CCc2c[nH]c3ccccc23)s1	1	15	3	-4	5	-9
CCCC(=O)NC(=S)Nc1ccc(NC(=O)c2cccs2)cc1	-2	5	1	-2	16	-4
COc1ccc(C(=O)COC(=O)CCN2C(=O)C3C4CCC(C4)C3C2=O)cc1 (stereo not drawn)	-4	-7	0	24*	-17	6
Cc1cc(C(=O)NNC(=O)c2ccc(C)s2)c(C)o1	2	17	1	-4	13	-16
COc1ccc(CC(=O)Nc2ccc(S(=O)(=O)N(C)C3CCN(C)CC3)cc2)cc1	-4	-1	3	7	8	5
COc1ccc(OC)c(C(=O)COC(=O)c2[nH]c(C)c(C(C)=O)c2C)c1	-4	-1	4	1	-2	-2
CC(=O)N1CCN(c2ccccc2NC(=O)COc2cc(C)ccc2C(C)C)CC1	2	-10	4	11	0	30*
COc1cccc(CN2CCN(Cc3[nH]c4ccccc4c3C)CC2CCO)c1 (stereo not drawn)	-7	3	22*	0	-1	-1
CC[C@@H](C(=O)[C@@H](C)[C@@H](O)[C@H](C)CCc1ccc(C)c(O)c1C(=O)O)[C@H]1O[C@](CC)([C@H]2CC[C@](O)(CC)[C@H](C)O2)C[C@@H]1C	61*	-19	26*	10	-1	-6
COc1cc(-c2nc3ccccn3c2/N=C/c2ccccc2)ccc1O	27*	-6	0	-19	12	-7
O=C(CN1C(=O)NC2(CCOc3ccccc32)C1=O)N1CCCCC1 (stereo not drawn)	-2	11	0	-14	17	-12
O=C(CCN1C(=O)/C(=C/c2ccccc2)SC1=S)NCCCN1CCOCC1	-7	7	5	2	-7	-10
CCN(CC)CCNC(Cc1ccccc1)c1cccc(OC)c1 (stereo not drawn)	-3	-2	2	-2	-1	1
Cc1onc(-c2c(Cl)cccc2Cl)c1C(=O)c1c[nH]c(C(=O)NCCCN2CCOCC2)c1	-6	-22	1	2	18	76*
Cn1cc(CN2CCCC(C(=O)c3ccc(-c4ccccc4)c(F)c3)C2)cn1 (stereo not drawn)	-12	-29	6	-13	30	28*
Cc1ccccc1C(=O)N1CC(=O)Nc2ccc(F)cc2C1c1ccccc1 (stereo not drawn)	-3	-1	23*	7	11	-1
CCOC(=O)C1CCN(C(=O)COC(=O)c2oc3ccccc3c2C)CC1	-2	1	1	1	-2	-8
CC(=O)Nc1ccc(NC(=O)C(C)OC(=O)/C(C#N)=C/c2ccc(N(C)C)cc2)cc1 (stereo not drawn)	10	4	3	1	22	28*
CC1(C(=O)NS(=O)(=O)c2ccc(F)cc2F)CCN1C(=O)Cc1ccccc1 (stereo not drawn)	-4	-6	0	5	-10	3
CC(=O)N1CCN(C(=O)c2ccc(OC3CCN(CCc4ccccc4)CC3)cc2)CC1	-6	-14	0	7	-14	37*
CC(C)CC(NS(=O)(=O)OCC(Cl)(Cl)Cl)c1ccccc1 (stereo not drawn)	-7	-21	-1	-2	-5	35*
COc1ccc(/C=N/NC(=O)c2cccc3ccccc23)c(OC)c1OC	0	6	4	-6	8	-7
CN(C(=O)COc1ccccc1C(=O)NCCOc1ccccc1)c1ccccc1	-2	-22	11	25*	1	50*
O=C(NC(c1ccc(-c2ccccc2)cc1)c1cnccn1)C1CCN(Cc2cccs2)CC1 (stereo not drawn)	-5	-3	2	24*	-5	12
SMILES	M1 ag	M1 PAM	M1 ag parental	CHO-K1 Ca antag	CHO-K1 Ca PAM	CHRM1 antagonist
c1ccc(Oc2cccc(OCCCCN3CCCC3)c2)cc1	-11	-28	3	-4	19	40*
CC1CCCC(NC(=O)NC(=O)COC(=O)C2=NN(c3ccccc3)C(=O)CC2)C1C (stereo not drawn)	-4	0	1	-19	13	-4
CCc1ccc(NC(=O)NCCN2CCN(c3ccc(OC)cc3)CC2)cc1	-4	-3	15*	1	12	7
COc1ccc(-c2csc(NC(=O)[C@H](C)N3C(=O)C4CC=CCC4C3=O)n2)cc1OC (stereo partly drawn)	-1	-5	7	-5	26	12
O=C(COC(=O)/C=C/c1ccc(OC(F)F)cc1)Nc1cccc(S(=O)(=O)N2CCOCC2)c1	1	4	2	-19	17	-16
Cc1cc(C)n2nc(S(=O)(=O)N(C)Cc3ccccc3)nc2n1	-6	10	0	0	5	-10
NC(=NC(=O)c1ccc(Cl)cc1)N1N=CCC1c1ccccc1 (stereo not drawn)	2	8	-1	25*	-9	5
CC1(C)Cc2cccc(OCC(=O)Nc3ccccc3N3CCOCC3)c2O1	-3	-13	0	7	3	30*
Cc1ccc(SC[C@H](c2ccccc2)N2CCN(C)CCC2=O)cc1	-13	-28	1	-4	-2	33*
COc1ccc(C2=Nn3c(nnc3-c3ccccc3OC)SC2)cc1OCC1CC1	-10	6	0	-20	25	-10
CCCCCC[N+](C)(C)CC/C=C1/c2ccccc2Sc2ccc(Cl)cc21	-7	-24	0	2	-3	99*
CCN1/C(=C/C=C/c2sc3ccccc3[n+]2CC)Sc2ccccc21	1	-12	5	20	1	16
COc1ccc(NC(=O)C2(N(CC(C)C)C(=O)Cn3nnnc3N)CCCCC2)cc1	-4	-5	0	25*	-8	11
Cc1ccc(C)c(NC(=O)c2ccc(S(=O)(=O)C(F)F)cc2)c1	-3	3	3	-8	20	-3
CC1c2cc3c(cc2CCN1CC(=O)Nc1ccccc1)OCCCO3 (stereo not drawn)	-7	-32	10	3	5	33*
Cc1ccc(C(=O)N2C(=S)C(c3ccc(F)cc3)=NC23CCN(C)CC3)cc1	-8	-27	1	8	-6	56*
COc1ccccc1C(CNC(=O)c1cc(S(=O)(=O)N2CCOCC2)ccc1C)N1CCCC1 (stereo not drawn)	-8	2	0	-11	3	1
CCN(CC(=O)Nc1ccc(S(=O)(=O)N2CCCC2)cc1)Cc1ccccc1	-6	-23	2	-1	6	45*
Cc1cc(C)cc(NC(=O)c2nnn(Cc3cc(C)ccc3C)c2N)c1	26*	-3	3	21	-14	6
COC(C[C@H](O)[C@@H](C)[C@@H](O)COCc1ccccc1)OC	1	4	1	-6	14	-2
O=C(N/N=C/c1ccncc1)c1ccc(OCc2ccccc2)cc1	21*	1	3	-7	15	-2
